A short description of this assay: NCI Yeast Anticancer Drug Screen. Data for the wt1 strain (AID 149).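 Also: 0% = growth of vehicle-treated wt1 cultures.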 The note with it: S. cerevisiae wt1 strain (SPY 50644) growth inhibition, stronger effect = higher value. As for the experimental part:
Growth inhibition of yeast strains with defined genetic alterations is measured as a screen for potential anti-cancer activity. Selected strains with alterations in DNA damage repair or cell cycle control were exposed to compounds and growth inhibition was measured relative to vehicle treated controls. The strain used in this assay is wt1

The values below come from PubChem BioAssay (NCI).

Compounds without any hit were thinned out: in the full panel of roughly 79,000, 15% have a hit. Unmarked numbers belong to inactive results. Activity calls are given as the source filed them. Rule as the data show it: active = growth inhibition above about 70%; inactive = the rest.

`CCCCOc1ccc2nc(C)cc(N=[N+]=[N-])c2c1`: the growth inhibition is, setting by setting: (at 1.2 µM) 11%; (at 3.7 µM) 10%; (at 11.0 µM) 11%; (at 33.0 µM) 15%; (at 100.0 µM) 69%.

As to `O=C1C[C@H]2[C@H](c3ccc(Br)cc3)[C@H]3C(=O)c4ccccc4NC(=O)[C@@H]3[C@@]2(O)c2ccccc2N1`, the growth inhibition by setting is: (at 1.2 µM) 6%; (at 3.7 µM) 10%; (at 11.0 µM) 11%; (at 33.0 µM) 14%; (at 100.0 µM) 16%.

With `CCCCCCCCCCCCCCCCCCNc1nc(=O)n(C2CC(OP(=O)(O)OCC3OC(n4cc(F)c(=O)[nH]c4=O)CC3O)C(CO)O2)cc1F` (stereo not given), the growth inhibition was 4% (at 1.2 µM); -4% (at 3.7 µM); -13% (at 11.0 µM); -8% (at 33.0 µM); 46% (at 100.0 µM).

In the case of `CCC[CH2][Ge]([CH2]CCC)([CH2]CCC)[O]C(=O)C(O)c1ccccc1` (stereo not given), the growth inhibition (at 1.2 µM) is -4%; the growth inhibition (at 3.7 µM) was -5%; the growth inhibition (at 11.0 µM) is 11%; the growth inhibition (at 33.0 µM) was 60%; the growth inhibition (at 100.0 µM) was 99% (active).

`C[n+]1c(/C=C/c2ccc(/C=N/NC(=O)c3ccc(C(=O)N/N=C/c4ccc(/C=C/c5cn6ccccc6[n+]5C)cc4)cc3)cc2)cn2ccccc21`: the growth inhibition is 25% (at 1.2 µM); 88% (active) (at 3.7 µM); 95% (active) (at 11.0 µM); 97% (active) (at 33.0 µM); 95% (active) (at 100.0 µM).

In the case of `Cc1ccccc1NC(=O)c1c(C)oc2c1C(=O)c1ccccc1C2=O`, the growth inhibition is -28% (at 1.2 µM); -23% (at 3.7 µM); -23% (at 11.0 µM); -5% (at 33.0 µM); 60% (at 100.0 µM).

For the compound `Cc1cccc(C)c1NC(=O)CCC(=O)C(C)C(=O)c1ccc(O)cc1` (stereo not given), the growth inhibition is, setting by setting: (at 1.2 µM) -1%; (at 3.7 µM) -2%; (at 11.0 µM) -1%; (at 33.0 µM) -1%; (at 100.0 µM) -2%.

Take `Cc1c2cc[n+](CCO)cc2c(C)c2c1[nH]c1ccc(O)cc12`: the growth inhibition was 8% (at 1.2 µM); 12% (at 3.7 µM); 1% (at 11.0 µM); 11% (at 33.0 µM); 13% (at 100.0 µM).
